# Test results as given in paper PMC3315485, “Probing the Informational and Regulatory Plasticity of a Transcription Factor DNA–Binding Domain”.
# Where a chain is given by its changes, count along the chain named.
# Key:
# Assay in all cases: MITOMI; MITOMI, 295 K (22 C); buffer, salt and pH not stated in the material; high values mean tight binding
# Conditions in all cases: protein: ivt; label: fluorescent; dsDNA, one strand shown
# MarA RQR = biological target: T1, MarA RQR (Escherichia coli, UniProt P0ACH5 1-127, W40R)
# T1 sequence: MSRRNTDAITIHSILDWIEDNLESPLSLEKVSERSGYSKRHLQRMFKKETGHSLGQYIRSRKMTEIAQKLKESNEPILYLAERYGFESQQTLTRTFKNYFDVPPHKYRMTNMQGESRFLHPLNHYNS
# In short: (§1)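 Each fluorescently labelled MarA protein variant, made by in vitro transcription and translation with the RTS E. coli HY kit plus tRNA-lys-bodipy-fl, was tested by MITOMI against 64 synthesized mar binding site variants. Protein and DNA fluorescence were read on Genepix at 295K. Association constants, measured by MITOMI, are reported for each site relative to the highest-affinity site for the same protein variant.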
# MarA RTR = biological target: T2, MarA RTR (Escherichia coli, UniProt P0ACH5 1-127, W40R;Q43T)
# T2 sequence: T1 sequence with Q43T
# In short: as §1
# MarA SAR = biological target: T3, MarA SAR (Escherichia coli, UniProt P0ACH5 1-127, W40S;Q43A)
# T3 sequence: T1 sequence with R40S, Q43A
# In short: as §1
# MarA TRR = biological target: T4, MarA TRR (Escherichia coli, UniProt P0ACH5 1-127, W40T;Q43R)
# T4 sequence: T1 sequence with R40T, Q43R
# In short: as §1
sequence,measurement,setting,value
ATGTTCCGTTTTGCTAAAT,binding signal,MarA RQR,0.16 Ka relative to the best site of the variant
same,binding signal,MarA RTR,0.207 Ka relative to the best site of the variant
same,binding signal,MarA SAR,0.254 Ka relative to the best site of the variant
same,binding signal,MarA TRR,0.449 Ka relative to the best site of the variant
